Sampled rows, rich in hits. Any-hit rate of the full collection: about 7.3%.
HCMV antiviral = human cytomegalovirus inhibition | HFF cells, HCMV-luciferase reporter, 72 h; active compounds read low | activity change, negative = inhibition, % at 57.5 µM | 410,000 compounds, 4.5% hits; in the data active means activity change below about -60%; inconclusive means no clear call, values can overlap the other calls; inactive means above about -39%
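After 16 h attachment at 37C, HFF cells received test compound and HCMV-luciferase (1 PFU/cell); reporter luminescence read 72 h later, data normalized against buffer-only and known inhibitor Salinomycin.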
AmpC detergent = blocks E. coli AmpC beta-lactamase in detergent assay. P00811. AmpC hydrolysis of nitrocefin, absorbance 480 nm, 0.01% Triton. Potency, µM (titrated, usually from 114 µM), usual class: inhibitors. 370,000 compounds, 0.041% hits. AID 485294; further: nearly all actives have a fitted effect of over 25% in size
Target sequence (P00811 whole entry, looked up): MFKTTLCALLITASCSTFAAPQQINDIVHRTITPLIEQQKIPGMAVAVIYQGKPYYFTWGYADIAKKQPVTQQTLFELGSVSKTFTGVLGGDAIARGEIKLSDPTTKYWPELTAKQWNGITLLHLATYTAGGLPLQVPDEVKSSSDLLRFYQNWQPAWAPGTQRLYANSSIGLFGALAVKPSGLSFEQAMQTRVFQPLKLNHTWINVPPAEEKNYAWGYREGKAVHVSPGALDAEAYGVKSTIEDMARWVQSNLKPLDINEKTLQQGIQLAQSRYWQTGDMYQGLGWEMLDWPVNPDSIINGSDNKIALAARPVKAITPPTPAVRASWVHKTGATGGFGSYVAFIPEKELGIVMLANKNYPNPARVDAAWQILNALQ
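AmpC (5.3 nM in the dispensed reagent) in 20 mM phosphate pH 7.0 with 0.01% (detergent screen) or 0.0001% Triton X-100 was preincubated with compounds for 15 min at room temperature. Nitrocefin was then added from an 800 uM solution, and hydrolysis was followed at 480 nm.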
HCV inh = HCV inhibition; Huh7.5.1 HCVcc-Cre infection, luciferase reporter, 44 h; Potency, µM (highest dose often 41.8 µM), usual class: inhibitors; 340,000 compounds, 3.4% hits
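1,000 cells/well; 4 h culture; + compound; + HCVcc-Cre (~0.5 moi); 44 h; luciferase substrate, RT 15 min; read 15 sec.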
FMDV antiviral = antivirals against foot and mouth disease virus. FMDV antiviral cell-based qHTS. Potency, µM (series often up to 57.9 µM), hits mostly inhibitors. 410,000 compounds, 1.2% hits. AID 1159524; calls by dose curve; tested in HEK293T cells; further: read-out not given here; nearly all actives have a fitted effect of over 45% in size
AmpC inh no detg = blocks E. coli AmpC beta-lactamase in detergent-free assay; P00811; 330,000 compounds, 0.52% hits; Potency, µM (series often up to 57.1 µM), most hits filed as inhibitors; AmpC nitrocefin hydrolysis, absorbance 480 nm, 0.0001% Triton; further: nearly all actives have a fitted effect of over 20% in size
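AmpC (5.3 nM in the dispensed reagent) in 20 mM phosphate pH 7.0 with 0.01% (detergent screen) or 0.0001% Triton X-100 was preincubated with compounds for 15 min at room temperature. Nitrocefin was then added from an 800 uM solution, and hydrolysis was followed at 480 nm.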
Each line names hits and unclear results; the compound was inactive in the other large screens; ! = not confirmed by another sample. Unless noted, the call rests on the fitted dose curve; in most records, active means well fitted curve in the direction sought with a large enough effect; inconclusive means small, poorly fitted or top-dose-only effect, or another doubt; inactive means no such curve, though single readings can be large; an effect the other way counts as inactive or inconclusive.

CCN1C(=O)CC(c2ccccc2)N(C2CCCC2)c2nc(Nc3ccc(C(=O)NC4CCN(C)CC4)cc3OC)ncc21 (centres undefined)	HCV inh 8.91µM (no result: HCMV antiviral, AmpC detergent)
CCCCN(CCCC)C(=O)c1cc2ccccc2c(=O)o1	HCMV antiviral -68, AmpC detergent inconclusive
Cc1ccc(-n2ncc3c2ncn2c(C)nnc32)cc1C	HCMV antiviral -67 (no result: FMDV antiviral)
O=C(COc1ccccc1-c1ccccc1)N/N=C/c1ccncc1	HCV inh inconclusive, FMDV antiviral inconclusive
CC1(C)SC(=S)N(NC(=O)Nc2cccc3ccccc23)C1N(O)C(=O)Nc1ccccc1 (centres undefined)	HCMV antiviral -75, HCV inh inconclusive
CCn1cc(C(=O)O)c(=O)c2cc(F)c(N3CCN(C(=S)NC(=O)c4ccccc4F)CC3)cc21	none
CCN(CC)C(=O)c1csc([C@@H]2O[C@H](CO)[C@H](O)[C@H](O)[C@H]2O)n1	none (no result: AmpC detergent, HCV inh, AmpC inh no detg)
Oc1c(Cl)cc(CN2CCOCC2)c2cccnc12	HCMV antiviral -99.2, HCV inh 2.51µM
CC1CCN(c2ccc(C(=O)Nc3ccc4c(c3)OCO4)cc2[N+](=O)[O-])CC1	HCMV antiviral -60.8, HCV inh 4.47µM
Nc1ccc(Oc2ccccc2-c2ccccc2)cc1	HCMV antiviral -82, FMDV antiviral 7.9µM (no result: AmpC detergent, AmpC inh no detg)
CCn1c(=O)c2cc(C(=O)N3CCN(C)CC3)sc2c2ccccc21	HCV inh inconclusive, AmpC inh no detg 0.63µM
O=c1cc(CN2CCN(c3ccccc3)CC2)nc2scc(-c3ccccc3)n12	none
COC(=O)c1ccc(CSc2ccccc2NC(=S)Nc2cccc(C(F)(F)F)c2)o1	none (no result: AmpC detergent, HCV inh, AmpC inh no detg)
Cc1cccc(CN2[C@H](CO)C=CS2(=O)=O)c1	none (no result: AmpC detergent, HCV inh, AmpC inh no detg)
CC(=O)Nc1ccc(S(=O)(=O)N2CCCC(C(=O)N3CCN(c4ccccc4)CC3)C2)cc1 (centres undefined)	FMDV antiviral inconclusive (no result: HCV inh)
CCCS(=O)(=O)N1CCN=C1SCc1cccnc1	HCMV antiviral -62
O=C(NC1=NCCS1)c1csc2ccccc12	HCV inh 7.1µM
Cc1cccc2cc(COC(=O)c3cccs3)c(=O)[nH]c12	HCMV antiviral -65
CCN(CC)CC(=O)Nc1cccc(S(=O)(=O)N2CCCC2)c1	HCMV antiviral -91, HCV inh inconclusive
Cc1ccc(NC(=O)c2ccccc2-c2ccc(C(F)(F)F)cc2)cc1S(=O)(=O)N1CCOCC1	HCV inh inconclusive
Cc1cc(C)c2cc3c(N)c(C(=O)N4CCc5ccccc5C4)sc3nc2c1	HCV inh inconclusive, AmpC inh no detg 0.32µM (no result: FMDV antiviral)
CCCCNC(=O)c1cc2c(=O)n(CC)c3ccccc3c2s1	HCV inh inconclusive
CCc1ccc(C2C(C(=O)Nc3ccccc3OC)=C(C)Nc3c(C(=O)Nc4ccc(C)cc4)cnn32)cc1 (centres undefined)	none (no result: HCV inh, AmpC inh no detg)
O=c1c(CCc2ccccc2)nc2cncnc2n1Cc1ccccc1Cl	none (no result: HCMV antiviral, AmpC detergent, HCV inh, AmpC inh no detg)
Fc1ccc(NC(=S)NCc2cccnc2)cc1	none
Nc1nc2n[nH]nc2c(=O)[nH]1	HCMV antiviral -96, HCV inh inconclusive (no result: AmpC detergent, AmpC inh no detg)
CN(C)S(=O)(=O)c1ccc(C(=O)Nc2ccc(S(=O)(=O)NC3=NCCCCC3)cc2)cc1	none
COc1ccccc1NC(=O)C1=C(C)Nc2nc3ccccc3n2C1c1ccccc1Cl (centres undefined)	FMDV antiviral inconclusive (no result: HCV inh, AmpC inh no detg)
Cc1ccc(NC(=O)Nc2cc3c(cc2N2CCCCC2)n(C)c(=O)n3C)cc1Cl	HCMV antiviral -98.8, FMDV antiviral inconclusive (no result: HCV inh, AmpC inh no detg)
CC1=NN(c2ccccc2)C(=O)/C1=C/c1cc(C)n(C2CC2)c1C	HCMV antiviral -68
Cc1ccc(CSCc2ccc(C(=O)NCCc3ccc(Cl)cc3)o2)cc1	FMDV antiviral inconclusive (no result: HCV inh, AmpC inh no detg)
COc1ccc(/C=C2\CCCC(C(=O)C(F)(F)F)=C2O)cc1OC	none (no result: HCMV antiviral, HCV inh, FMDV antiviral)
Cc1cc(C(=O)Nc2cccc3ccccc23)n(-c2ccccc2)n1	none
COc1cccc(-c2nc(CS(=O)(=O)CC(=O)Nc3ccc(C)c(Cl)c3)c(C)o2)c1	none (no result: HCV inh, AmpC inh no detg)
CCOCCCNC(=O)C1CCCN(S(=O)(=O)c2ccc(-n3cnnn3)cc2)C1 (centres undefined)	none
Cc1ccc(NC(=O)Cn2cc(C(=O)c3ccco3)c3ccccc32)c(C)c1	HCMV antiviral -73 (no result: HCV inh, AmpC inh no detg)
O=C(NC1CCCC1)c1ccc2c(=O)n(Cc3ccccc3)c(SCc3ccccc3)nc2c1	none (no result: HCV inh, AmpC inh no detg)
CCc1ccc(/C=N/NC(=O)c2cc(-c3ccncc3)nc3ccccc23)s1	HCMV antiviral -66.1, HCV inh inconclusive
CCNC(=O)C1(C)CCCN(Cc2ccc(-n3ccnc3)cc2)C1 (centres undefined)	none (no result: AmpC detergent, HCV inh, AmpC inh no detg)
Cc1ccc(S(=O)(=O)N2C[C@@H](C)[C@]3(C2)[C@H](O)[C@H](OC(=O)Nc2cccs2)C[C@H]2C(=O)N(c4ccccc4)C(=O)[C@H]23)cc1	HCMV antiviral -103.9, FMDV antiviral inconclusive (no result: AmpC detergent, HCV inh, AmpC inh no detg)
COCCCn1c(-c2ccc(S(=O)(=O)N3CCOCC3)cc2)csc1=Nc1ccccc1	HCMV antiviral -88!, HCV inh inconclusive, FMDV antiviral 11µM
Cc1c(C(=O)NCc2ccc3c(c2)OCO3)sc(=O)n1Cc1ccc(S(=O)(=O)N(C)C)cc1	FMDV antiviral inconclusive (no result: AmpC detergent, HCV inh, AmpC inh no detg)
CCCNC1=C(N(C(C)=O)c2cccc(F)c2)C(=O)c2ccccc2C1=O	HCMV antiviral -100, HCV inh 7.9µM, FMDV antiviral 28µM
CCOc1ccc(CCNC(=O)COC(=O)c2cc(S(=O)(=O)N3CCOCC3)ccc2F)cc1OCC	none
CN(C)c1ccc(CC(=O)N2CCCC(c3cc(C(=O)Nc4ccc(C(C)(C)C)cc4)no3)C2)cc1 (centres undefined)	HCMV antiviral -75, FMDV antiviral 18µM (no result: AmpC detergent, HCV inh, AmpC inh no detg)
CN1/C(=C/C=C/c2n(C)c3cc([N+](=O)[O-])c([N+](=O)[O-])cc3[n+]2C)C(C)(C)c2ccccc21	HCMV antiviral -67, FMDV antiviral inconclusive (no result: AmpC detergent, HCV inh, AmpC inh no detg)
O=C(NN=C1CCCC1)c1cc(-c2ccc(F)cc2)nc2ccccc12	none
Cn1c(=O)c2cc(NC(=O)NCCc3cccs3)ccc2n1-c1ccc(C(C)(C)C)cc1	none (no result: HCMV antiviral, AmpC detergent, HCV inh, AmpC inh no detg)
Cc1ccn2c(-c3csc(NCc4ccco4)n3)c(C)nc2c1	HCMV antiviral -68, HCV inh inconclusive, FMDV antiviral inconclusive
CN(Cc1ccccc1)S(=O)(=O)c1ccc2c(c1)n(C)c(=O)c(=O)n2C	none
CCSc1nnc(NC(=O)NC(C)(C(F)(F)F)C(F)(F)F)s1	HCMV antiviral -67, AmpC detergent inconclusive
CC(C)c1cc(-c2nc(-c3ccc(Cl)cc3)no2)n[nH]1	HCMV antiviral -68 (no result: HCV inh, AmpC inh no detg)
CCCCN(C)c1c(C)nc2ccc(C(=O)N(C)Cc3ccco3)cn12	none (no result: AmpC detergent, HCV inh, AmpC inh no detg)
COc1cc(/C=N/N=C2/NC(=O)C(c3ccccc3)S2)ccc1O (centres undefined)	HCMV antiviral -65
COc1ccc(C2CC(=O)c3cc(-c4nc(-c5cccc([N+](=O)[O-])c5)cs4)c(=O)n(-c4ccc(C)c(C)c4)c3C2)cc1 (centres undefined)	none (no result: HCV inh, AmpC inh no detg)
CC(=O)c1cccc(Nc2nccc3c2cc(-c2cccc(C(F)(F)F)c2)n3C)c1	none (no result: AmpC detergent, HCV inh, FMDV antiviral, AmpC inh no detg)

From PubChem
